Screening results from PubChem BioAssay.
This is a sample that favours compounds with a hit; in the whole collection about 12% have one here.
Cycloheximide cs – Cycloheximide Counterscreen for Small Molecule Inhibitors of Shiga Toxin | 300,000 tested, 12% active | cell reporter, cycloheximide protein synthesis inhibition counterscreen | max response, %; in the data active = max response mostly above about 13%, no sharp cut-off; inactive = mostly below about 14%; also: read at 38.3 µM for the half of the compounds with a filed dose; 0% is about no effect
Marburg entry inh – qHTS for inhibitors of binding or entry into cells for Marburg Virus; Marburg virus pseudotyped entry inhibition, cell reporter; Potency, µM (series often up to 37.8 µM), inactives show at the top dose activity change, negative = inhibition, usual class: inhibitors; 300,000 tested, 1.8% active; calls by dose curve; tested in HEK293 cells; also: potency is read from the fitted curve at half-maximal effect; % is scaled to controls: 0 for no effect and ±100 for the full control effect
Shiga toxin inh – A qHTS for Small Molecule Inhibitors of Shiga Toxin | Vero cells, Shiga toxin protein synthesis inhibition reporter | 290,000 tested, 9.2% active | AID 2315, 2010 | inhibition, % at 38.7 µM; in the data active = inhibition mostly above about 28%, no sharp cut-off; inactive = mostly below about 43%; also: 0% is about no effect
Lassa entry inh – qHTS for Inhibitors of binding or entry into cells for Lassa Virus | Lassa virus pseudotype entry inhibition, cell reporter | Potency, µM (titrated, usually from 37.9 µM), inactives show top-dose activity change, negative = inhibition, actives largely listed as inhibitors | 300,000 tested, 1.2% active | AID 540256, 2011; calls by dose curve; tested in HEK293 cells; also: potency is read from the fitted curve at half-maximal effect; % is scaled to controls: 0 for no effect and ±100 for the full control effect; nearly all actives have a fitted effect of over 50% in size
The depositor's hits bear a star; u = inconclusive; x = no result shown; + = active, no number; [ ] = another dose, or the depositor's remark.

SMILES	Cycloheximide cs	Marburg entry inh	Shiga toxin inh	Lassa entry inh
Cc1nnc(CN(C)C(=O)c2cc(COc3ccc(C)c(C)c3)on2)o1	35.9*	x	43.7	x
CN1C(=O)C2(Nc3ccccc3-c3nc4ccccc4n32)c2ccccc21 (stereo not drawn)	7.0	9.5%	6.2	5.5%
CCc1ccc(C(=O)COC(=O)c2cccs2)cc1	23.4*	-7.5%	51.7	x
CC1(C)CC(=O)c2sc(NC(=O)C(C)(C)C)nc2C1	40.2*	u	92.1*	1.1%[46.1 µM]
O=S(=O)(c1ccccc1)N1CCN(c2cc(-c3ccccc3)nc3ncnn23)CC1	-3.3	u	10.2	14.6µM*
CCOC(=O)c1sc(-c2ccccc2)nc1C	34.1*	8.3%[46.1 µM]	30.0	-1.1%
O=c1ncccn1[C@@H]1O[C@H](CO)[C@@H](O)[C@H]1O	7.4	x	-7.4	x
COc1ccc(N=c2oc3c(OC)cccc3cc2C(=O)NCc2ccco2)c(OC)c1	23.2*	u	60.1	u
Cc1cc(C)cc(-n2ccnc2SCC(=O)Nc2nccs2)c1	1.5	-4.6%	-5.9	0.3%
C=C(Br)CO[C@@H]1C=C[C@@H](c2ccccc2)O[C@@H]1COC	x	8.9%[14.2 µM]	x	x
COc1ccc2c(C)cc(SCC(=O)Nc3nsc(-c4ccc(C)cc4)n3)nc2c1	-3.0	19.7%	-16.3	2.5%
CCCC1=NN(c2ccc([N+](=O)[O-])cc2)C(=O)/C1=C/N(C)C	19.8*	0.8%	20.1	17.7%
O=C(CSc1nnc(-c2ccccc2)o1)N1CCCc2ccccc21	x	1.5%[46.1 µM]	x	23.3%[46.1 µM]
O=c1c2ccccc2nc(/C=C/c2cc(Br)ccc2O)n1CCCO	-1.7	u	0.5	10µM*
COc1ccc(-c2cc(C(=O)O)no2)cc1	4.0	-16.7%[46.1 µM]	1.2	-3.9%
Nc1nnc(CSc2ccc(Cl)cc2)s1	49.6*	-1.2%	42.4	-10.7%
Cc1sc(NC(=O)c2ccc(Cl)s2)c(C(N)=O)c1C	67.9*	u	103.5*	u
Cn1c(NN)nc2sc3c(c2c1=O)CC(C)(C)OC3	-3.2	-3.2%	16.5	-3.7%
COc1cccc(-c2noc(-c3ccoc3C)n2)c1	38.5*	10.0%[46.1 µM]	122.8*	x
CN(C)c1ccc(NC(=O)CN2CCC(O)(c3ccccc3)CC2)cc1	-1.0	-5.5%[46.1 µM]	5.7	-21.4%
COc1ccc2c(CCNC(=O)c3ccco3)c[nH]c2c1	49.1*	u	62.9*	1.8%
CSc1nnc2c(n1)c(C)nn2-c1cccc(C)c1	19.7*	u	36.2*	u
COC1=CC(=O)OC(c2ccco2)C1 (stereo not drawn)	x	6.1%[46.1 µM]	x	-30.1%[46.1 µM]
CN(C)C(=O)c1ccc(S(=O)(=O)NCc2ccccc2Cl)s1	x	x	x	18.6%[46.1 µM]
COc1ccc(OC)c(NC(=O)COC(=O)c2c3c(nc4ccccc24)CCCC3)c1	-2.0	5.17µM*	-9.1	20.6µM*
SMILES	Cycloheximide cs	Marburg entry inh	Shiga toxin inh	Lassa entry inh
COc1cccc(-n2ccnc2SCC(=O)Nc2nccs2)c1	21.4*	5.7%[46.1 µM]	42.3	27.9%
O=C1NC(=Nc2ccccc2)S/C1=C\c1cccn1-c1ccccc1	46.9*	u	60.6*	u
CCC(C)c1ccc(NC(=O)Nc2cnccn2)cc1 (stereo not drawn)	74.4*	x	86.9*	x
COc1ccc(F)cc1C(=O)C1CCCN(Cc2cn(C)c3ccccc23)C1 (stereo not drawn)	-2.0	14.6µM*	-8.3	u
CNc1ccc(Cl)nn1	0.5	20.0%[46.1 µM]	-4.3	u
O=C(NNC(=O)c1ccc(Br)o1)c1ccc(NC(=O)c2ccccc2)cc1	-1.3	8.3%[46.1 µM]	11.4	4.1%
Cc1c(Cl)cccc1NC(=O)CSc1cc(-c2ccccc2)ncn1	x	1.8%[46.1 µM]	x	1.2%[46.1 µM]
O=C(NC(Cc1ccccc1)C(=O)O)c1ccco1 (stereo not drawn)	-1.7	0.5%[46.1 µM]	-2.8	2.7%
CNC(=O)C(C#N)(Cc1cc(C(C)=O)ccc1OC)Cc1cc(C(C)=O)ccc1OC	1.6	12.4%[46.1 µM]	-15.2	x
CC(=O)CCc1ccc(OCCCCn2cncn2)cc1	19.7*	12.5%[46.1 µM]	50.6*	u
O=S(=O)(C(=CNc1ccccc1)S(=O)(=O)c1ccccc1)c1ccccc1	-2.0	-12.8%	-4.5	-7.2%
O=[N+]([O-])c1cccnc1N1CCN(c2ccc(F)cc2)CC1	16.7	-12.1%	4.5	u
O=C(NC(=S)Nc1ccc2oc(-c3ccncc3)nc2c1)c1ccccc1F	-1.7	-1.5%[46.1 µM]	-6.0	5.9%[46.1 µM]
CN(C)CCCN(C(=O)c1ccc(N2C(=O)CCC2=O)cc1)c1nc2c(F)cccc2s1	7.2	-4.6%[46.1 µM]	2.7	8.9%
Cc1cc(C(=O)Nc2ncn[nH]2)ccc1[N+](=O)[O-]	-3.9	10.0%	13.8	17.9%
COc1ccc(NC(=O)C2CCOC2=O)cc1 (stereo not drawn)	x	2.6%	x	12.3%
